Out of some 340,000 compounds screened, about 2,100 (0.62%) were called active.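 How the source made its calls: active means first-screen hits whose inhibition reached a set limit at any dose in the follow-up dose series; inconclusive means inhibition above the set first-screen limit but never retested; inactive means the rest.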 Not all results are given here. Results with a measured potency or affinity are listed apart.
Target: Rac GTPase-activating protein 1 (Homo sapiens) (UniProt Q9H0H5)
Test: MgcRacGAP GTPase-activating activity inhibitors, confirmation, biochemical, ADP Hunter fluorescence, primary and confirmatory (AID 624330);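 further: fluorescence reports GDP produced by GAP-driven GTP hydrolysis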
Conditions: MgcRacGAP-stimulated Rac1 GTP hydrolysis, at 30 µM, stronger effect = higher value, GST-tagged Rac1 F28L mutant substrate

Rac GTPase-activating protein 1 (Homo sapiens), sequence (Q9H0H5 whole entry, looked up): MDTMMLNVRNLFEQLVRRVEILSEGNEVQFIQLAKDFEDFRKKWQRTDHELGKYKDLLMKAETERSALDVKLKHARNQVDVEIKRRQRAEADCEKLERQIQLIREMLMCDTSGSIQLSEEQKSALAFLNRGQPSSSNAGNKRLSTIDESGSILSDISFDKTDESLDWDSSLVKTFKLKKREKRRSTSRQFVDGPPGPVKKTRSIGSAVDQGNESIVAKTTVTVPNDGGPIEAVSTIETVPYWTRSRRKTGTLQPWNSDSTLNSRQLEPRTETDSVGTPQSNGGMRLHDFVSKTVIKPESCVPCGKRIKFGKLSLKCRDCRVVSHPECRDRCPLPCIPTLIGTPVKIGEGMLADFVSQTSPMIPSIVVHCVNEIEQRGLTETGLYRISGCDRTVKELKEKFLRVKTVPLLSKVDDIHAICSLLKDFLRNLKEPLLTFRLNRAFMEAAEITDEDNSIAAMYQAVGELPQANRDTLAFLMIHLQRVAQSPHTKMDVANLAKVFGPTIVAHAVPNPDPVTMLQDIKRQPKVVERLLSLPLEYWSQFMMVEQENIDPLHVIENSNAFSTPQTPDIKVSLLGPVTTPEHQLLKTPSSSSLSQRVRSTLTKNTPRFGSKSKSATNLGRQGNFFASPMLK

inhibition, inactive:
Cc1noc(C)c1COC(=O)c1ccccc1Sc1ccccc1C#N 3.85%, CCOc1ccc(CCN2C(=S)N([C@@H](CC(C)C)CN3CCCC3CN3C(=S)NC[C@@H]3Cc3ccc(O)cc3)C[C@@H]2Cc2ccc(O)cc2)cc1 (some centres undefined) 10.2%, O=C(OC(C(=O)NCc1ccccc1)c1ccccc1)c1ccco1 (centres undefined) 5.58%, Cc1cccn2cc(CNS(=O)(=O)c3cccc(F)c3)nc12 7.85%, O=C(CCc1nc2ccccc2[nH]1)N1CCN(C(=O)c2ccco2)CC1 -2.14%, CCC(C)[C@H](NC(=O)NCc1ccc(OC)c(OC)c1)C(=O)O (some centres undefined) 11.4%, Cc1ccc2nc(SCc3nnc(-c4ccccc4)o3)[nH]c2c1 12.2%, CCOC(=O)C1(Cc2ccccc2C)CCCN(C(=O)c2ccc3nccnc3c2)C1 (centres undefined) 7.5%, CCN(c1ccccc1)S(=O)(=O)c1ccc(C(=O)NCCCN2CCOCC2)cc1 8.29%, O=C(NNC(=O)c1ccccc1[N+](=O)[O-])c1ccc(NC(=O)c2ccccc2)cc1 12.4%, O=C(N/C=C\n1cnc2cc(C(F)(F)F)ccc21)c1ccc([N+](=O)[O-])cc1 6.01%, CS(=O)(=O)c1ccc(Cl)c(NC(=O)CN2CCN(C(=O)c3cccs3)CC2)c1 3.52%, c1ccc(N2CCN(c3nc4ccccc4n4nnnc34)CC2)cc1 2.04%, O=C(NCc1cccc(F)c1)C1CCC(=O)N(CCc2cccc(F)c2)C1 (centres undefined) 0.03%, COc1cccc(C(CC(=O)NCc2ccco2)NS(=O)(=O)c2ccc(C)cc2)c1OC (centres undefined) 2.02%, O=C(COC(=O)c1ccccc1C(=O)c1ccc(Cl)cc1)NCC1CCCO1 (centres undefined) 3.71%, COc1ccccc1CN1CCSCC1 23.4%, COc1ccc(S(=O)(=O)N2CCN(Cc3ccccc3OC)CC2)cc1 11.4%, O=C(Nc1ccccc1)Nc1nncs1 9.87%, O=c1[nH]n(-c2ccc(Cl)cc2)c2ncccc12 31.6%, O=c1[nH]n(-c2ccc(F)cc2)c2ncccc12 15.2%, CC(C)=N/N=c1\scc(C)n1Cc1ccco1 6.39%, Cc1cs/c(=N\N=C\c2ccccc2)n1Cc1ccco1 7.87%, C[C@H](CO)N1C[C@H](C)[C@@H](CN(C)C(=O)Nc2ccc(C(F)(F)F)cc2)Oc2c(NC(=O)CCC(F)(F)F)cccc2C1=O 3.3%, Cc1cccc(C(=O)c2cn[nH]c2-c2ccc(C)cc2O)c1 4.53%, Cc1ccc(CNC(=O)C(=O)NCCC2CCCCN2S(=O)(=O)c2ccccc2)cc1 (centres undefined) 9.49%, Cc1ccccc1CNC(=O)CCn1nc(C)c2c(C)n(-c3ccccc3)nc2c1=O 13.3%, O=C(NC(=S)Nc1cccc2ncccc12)c1ccco1 -0.13%, CCCC(=O)NC(=S)Nc1ccccc1F 5.15%, O=C(NC(=S)Nc1cccc2cc(O)ccc12)c1ccco1 23.9%, O=C(COc1ccccc1)NC(=S)Nc1cccc2c(O)cccc12 17.9%, CCc1noc(C)c1C(=O)Nc1cccc2ncccc12 3.52%, O=C(COC(=O)Cc1ccc(Cl)cc1)NCc1cccs1 6.22%, COC(=O)c1ccccc1COn1c(=O)c(C)[n+]([O-])c2ccccc21 6.87%, COc1ccc(N2CCc3c(C)nc(SC)nc32)cc1 2.67%, CSc1nc(C)c2c(n1)N(c1ccc(F)cc1)CC2 11.7%, Cc1ccc(Cl)cc1N1CCN(S(=O)(=O)N2CCCCC2)CC1 8.42%, CN(c1ccccc1)S(=O)(=O)c1cccc(C(=O)NCc2ccccc2)c1 5.13%, CN(C)S(=O)(=O)c1cccc(C(=O)NCCc2ccccc2)c1 10.5%, CC(C)(C)NC(=O)C(c1ccccn1)N(C(=O)c1csnn1)C1CCCCC1 (centres undefined) 2.75%, CCOC(=O)C1(Cc2ccccc2)CCN(Cc2csc(C(C)=O)c2)CC1 3.47%, O=C(CC(c1ccccc1)c1ccccc1)Nc1ccc(C(=O)O)cc1 13.2%, CC(=O)Nc1ccc(NC(=O)CC(c2ccccc2)c2ccccc2)cc1 11.3%, O=C(CCCC(=O)c1ccccc1)Nc1ccc(F)cc1 4.81%, CC(=O)c1ccc(NC(=O)CCCC(=O)c2ccccc2)cc1 8.95%, Cc1c(OCC(=O)N[C@@H](CSCc2ccccc2)C(=O)O)ccc2c3c(c(=O)oc12)CCC3 4.52%, CC(=O)c1cccc(-c2ccc3c(=O)[nH]c(Nc4ccccc4)cc3c2)c1 0.61%, COc1cc(-c2cc(-c3ccccc3)nc(SCC(=O)Nc3nccs3)c2C#N)cc(OC)c1OC -0.01%, CCS(=O)(=O)Nc1cccc(C2=NN(S(=O)(=O)c3ccc(C)cc3)C(c3cccs3)C2)c1 (centres undefined) -1.77%, CN1OC[C@@H]2CN(C(=O)CCc3ccccc3)[C@H](c3cccc(-c4ccc(C#N)cc4)c3)C[C@@H]21 4.81%, O=C(N1CCOCC1)N1CCN(C(c2ccccc2)c2ccccc2)CC1 5.11%, CC(C)Cc1nc(SCC(=O)NCC2CCCO2)c2c(=O)n(C)c(=O)n(C)c2n1 (centres undefined) 5.52%, Cc1cc(C)c(C)c(S(=O)(=O)N2CCN(c3ccccn3)CC2)c1C 6.39%, Cc1ccc(C(=O)O)cc1S(=O)(=O)N1CCC(C(=O)O)CC1 3.35%, Cc1cc(C)c(C)c(S(=O)(=O)N2CCC(C(=O)N3CCN(c4ccc(F)cc4)CC3)CC2)c1C 3.44%, COc1cccc(N2CCN(S(=O)(=O)c3ccc4ccccc4c3)CC2)c1 -3.05%, Cc1ccc(N2CCN(S(=O)(=O)c3ccc(C)cc3)CC2)cc1 8.85%, CC(=O)c1ccc(N2CCN(S(=O)(=O)c3ccc4ccccc4c3)CC2)cc1 1.69%, Cc1cc(C)c(C)c(S(=O)(=O)N2CCN(C)CC2)c1C 9.5%, Cc1ccc(S(=O)(=O)N2CCN(CC(=O)N3CCOCC3)CC2)cc1 6.79%, CCOc1cc(/C=C(\C#N)C(=O)Nc2ccccc2C(=O)O)ccc1OC(=O)c1ccc(C)cc1 12.7%, CCOC(=O)C1=C(N)n2c(s/c(=C\c3cccnc3)c2=O)=C(C#N)C1c1cccnc1 (centres undefined) 9.67%, CCOc1ccc(NC(=O)CN2CC(c3ccccc3)CC2=O)cc1 (centres undefined) 1.86%, CSc1cc(N2CCOCC2)nc(-c2ccccc2Cl)n1 2.89%, CCN1C(=O)[C@H]2[C@@H](c3ccc(-c4ccc(F)cc4)c(OC)c3)N[C@@](Cc3ccccc3)(C(=O)OC)[C@H]2C1=O 0.02%, OC(CN1CCN(C(c2ccccc2)c2ccccc2)CC1)c1ccccc1 (centres undefined) 8.44%, O=C(NCc1cccc(Cl)c1)C1CCC(=O)N(CCCN2CCCC2=O)C1 (centres undefined) 10.9%, CN(C(=O)c1cccc(C#CC(C)(C)O)c1)C1CCCN(Cc2ccccc2F)C1 (centres undefined) -6.83%, COc1ccc(N2CCN(C(=O)CSc3ccccc3)CC2)cc1 17.2%, O=C(CSc1ccccc1)N1CCN(c2ccccc2)CC1 10.2%, Cc1cnc(CNC(=O)c2ccc3oc(C(C)C)nc3c2)[nH]1 -0.66%, Cc1cc(Cl)cc(Br)c1OCCCCn1cncn1 15.5%, Cc1cc(Cl)c(OCCCn2cncn2)c(Br)c1 13.1%, O=c1c2ccccc2nnn1-c1ccccc1[N+](=O)[O-] 10.5%, COc1cc(C(=S)N2CCCC2)ccc1O 24.9%, COc1cc(C(=S)N2CCCCC2)ccc1O 13.6%, O=C(OCc1ccccc1)N1CCC2CC1c1cc(N3CCNCC3)ccc12 (centres undefined) 10.7%, Cn1c(=O)[nH]c(=O)c2c1nc(N1CCCCCC1)n2Cc1cccc2ccccc12 12.6%, CCOC(=O)C(Cc1ccccc1)NC(C)=O (centres undefined) -0.49%, CC(=O)NC(Cc1ccccc1)C(C)=O (centres undefined) 8.26%, COc1cc(CCC(=O)Nc2nnc(-c3cccnc3)s2)cc(OC)c1OC 9%, CCOC(=O)c1cc(NC(=O)c2cccs2)ccc1N1CCOCC1 10.9%, Clc1cc(NCc2cccs2)ccc1N1CCOCC1 14.1%, COC(=O)c1cc(NC(=O)c2cccs2)ccc1N1CCOCC1 8.25%, O=C(O)c1cc(NCc2cccs2)ccc1N1CCOCC1 8.2%, COc1ccccc1CNc1ccc(N2CCOCC2)c(C(=O)O)c1 11.4%, COC(=O)c1cc(NCc2c(F)cccc2Cl)ccc1N1CCOCC1 23.3%, CC(C)[C@H](NC(=O)c1ccccc1)C(=O)OCC(=O)N1CC2(C)CC1CC(C)(C)C2 (some centres undefined) -5.69%, Cc1ccc(S(=O)(=O)N2CCN(c3nc(CN4CCCC4)nc4sc(C)c(C)c34)CC2)cc1 6.41%, CC(C)OC(=O)CSc1nnc(-c2ccc(Cl)cc2Cl)o1 9.06%, O=C1OCCC1=COCCCCCOC=C1CCOC1=O 3.03%, N#Cc1ccccc1NC(=O)CSc1n[nH]c(=O)n1C1CC1 -2.21%, COc1ccccc1CN1CCNC(=O)C1CC(=O)NCCc1cnccn1 (centres undefined) 4.17%, COc1ccccc1/C=N/NC(=O)C(C)Cn1cnc2ccccc21 (centres undefined) 2.07%
